Measured values reported in PubChem BioAssay (EPA / NIEHS).
Values joined by “and” are separate entries in the source; they are usually repeats but may differ in a detail not shown here. Equal values may be shown once. More than one record can exist for a structure, and the calls need not agree. Active and inactive are the calls of the source. Rule for the calls: active = hit-call score of the fitted dose curve at least 0.9, where 1 is the maximum; inactive = score below 0.9.

Read-out: Vascular cell adhesion molecule 1 (VCAM1), VCAM1 (gene 7412)
Test: BSK_BF4T_VCAM1: BioMAP Diversity Plus: BF4T Assay for Vascular cell adhesion molecule 1 (VCAM1) Biomarker Activity (AID 2284249)
Conditions: primary human bronchial epithelial cells with fibroblasts
Experimental: BSK_BF4T is a cell-based, multiplexed-readout assay that uses bronchial epithelial cells and dermal fibroblasts, a human vascular primary cell, with measurements taken at 24 hours after chemical dosing in a microplate: 96-well plate.BSK_BF4T_VCAM1 is an assay component measured in the BSK_BF4T assay. It measures VCAM-1 antibody related to regulation of gene expression using ELISA technology.Data from the assay component BSK_BF4T_VCAM1 was analyzed at the endpoint, BSK_BF4T_VCAM1, in the positive analysis fitting direction relative to DMSO as the negative control and baseline of activity. Using a type of binding reporter, gain or loss-of-signal activity can be used to understand protein changes. To generalize the intended target to other relatable targets, this assay endpoint is annotated to the 'cell adhesion molecules' intended target family, where the subfamily is 'Immunoglobulin CAM'.
The levels of cell surface (or secreted, indicated by the prefix "s") biomarker endpoints were measured by ELISA. Overt cytotoxicity to cells in confluent adherent cultures (all systems other than the BT system) was assessed by measuring total protein levels using sulforhodamine B (SRB) staining in parallel cultures at the time of biomarker measurements, indicated as SRB endpoints. For proliferation assays for adherent cell types, individual cell types are cultured at sub-confluence and relative cell numbers quantified by SRB staining at time points optimized for each system (48 h: 3C and CASM3C systems; 72 h: BT and HDF3CGF systems; 96 h: SAg system). SRB was performed by staining cells with 0.1% SRB after fixation with 10% TCA and reading wells at 560 nm.Viability and proliferation of PBMC (T cells) was quantified by Alamar Blue reduction for the SAg and BT systems. For PBMC viability (referred to as PBMC Cytotoxicity within the assay endpoint names), cells were plated (75,000/well in a 96-well plate) and then chemical samples added for 1 h before addition of activators, SEB and TSST-1 (20 ng/mL final concentration each). Cells were incubated for 90 h. Then, Alamar Blue (20 uL/well) (Invitrogen, Cat DAL1100) was added for 6 h, and the plates were read with a fluorescence microplate reader at 546/580 nm (excitation/emission). For PBMC proliferation, cells were plated and activated as above but incubated for only 16 h prior to addition of Alamar Blue. Plates were read after 6 h.

SMILES | outcome | AC50
FC(F)(F)C(F)(F)C(F)(F)C(F)(F)C(F)(F)C(F)(F)C(F)(F)I | inactive | –
C=CC(=O)OCC(F)(F)C(F)(F)C(F)(F)C(F)(F)COC(=O)C=C | – | 7.96 µM (active) and 10.9 µM (active)
O=P(O)(O)OCCC(F)(F)C(F)(F)C(F)(F)C(F)(F)C(F)(F)C(F)(F)F | inactive | –
OCCCC(F)(F)C(F)(F)C(F)(F)F | inactive | –
O=S(=O)(OCCOC(F)(F)F)C(F)(F)F | inactive | –
CCO[Si](CCC(F)(F)C(F)(F)C(F)(F)C(F)(F)C(F)(F)C(F)(F)F)(OCC)OCC | inactive | –
C=C(C)C(=O)OCC(F)(F)C(F)(F)C(F)(F)F | inactive | –
FC(F)(F)C(F)(F)C(F)(F)C(F)(F)C(F)(F)CCI | inactive | –
O=C(O)C(F)(F)C(F)(F)C(F)(F)C(F)(F)C(F)(F)C(F)(F)C(F)(F)C(F)(F)C(F)(F)C(F)(F)C(F)(F)C(F)(F)C(F)(F)F | inactive | –
O=C(O)C(F)(F)C(F)(F)OC(F)(F)F | inactive | –
FC(F)(F)C(F)(F)C(F)(F)C(F)(F)C(F)(F)C(F)(F)C(F)(F)C(F)(F)CCS | inactive | –
O=C(O)C(F)(F)C(F)(F)C(F)(F)C(F)(F)C(F)(F)C(F)(F)C(F)(F)C(F)(F)Cl | inactive | 7.26 µM (active)
O=C(Cl)C(F)(F)C(F)(F)C(F)(F)C(F)(F)C(F)(F)C(F)(F)C(F)(F)C(F)(F)F | – | 38.9 µM (active) and 47.4 µM (active) and 45.5 µM (active)
O=C(O)C(F)(F)C(F)(F)C(F)(F)F | inactive | –
O=C(O)C(F)(F)C(F)(F)C(F)(F)C(F)(F)C(F)(F)C(F)(F)C(F)(F)C(F)(F)C(F)(F)C(F)F | inactive | 7.76 µM (active)
OCC(F)(F)C(F)(F)C(F)(F)F | inactive | –
OCC(F)(F)C(F)(F)C(F)(F)C(F)(F)C(F)(F)C(F)(F)F | inactive | –
COC(=O)CCC(F)(F)C(F)(F)C(F)(F)C(F)(F)F | inactive | –
FC(F)(F)C(F)(F)C(F)(F)N(C(F)(F)C(F)(F)C(F)(F)F)C(F)(F)C(F)(F)C(F)(F)F | inactive | –

SMILES | outcome | AC50
NC(=O)C(F)(F)C(F)(F)C(F)(F)C(F)(F)F | inactive | –
FC(F)(F)C(F)(F)C(F)(F)C(F)(F)C(F)(F)C(F)(F)CC1CO1 (stereo not given) | inactive | –
FC(F)(F)C(F)(F)C(F)(F)C(F)(F)C(F)(F)C(F)(F)C(F)(F)C(F)(F)F | inactive | –
FC(F)(Br)C(F)(F)C(F)(F)C(F)(F)C(F)(F)C(F)(F)Br | inactive | –
O=C(O)C(F)(F)C(F)(F)C(F)(F)C(F)(F)C(F)(F)C(F)(F)C(F)(F)C(F)(F)C(F)(F)C(F)(F)C(F)(F)C(F)(F)F | inactive | –
C=CC(F)(F)C(F)(F)C(F)(F)C(F)(F)C(F)(F)C(F)(F)C(F)(F)C(F)(F)F | inactive | –
O=C(O)C(F)(OC(F)(F)C(F)(OC(F)(F)C(F)(F)C(F)(F)F)C(F)(F)F)C(F)(F)F (stereo not given) | inactive | –
FC(F)(F)C(F)(F)C(F)(F)C(F)(F)C(F)(F)C(F)(F)C(F)(F)Br | inactive | –
FC(F)(F)C(F)(F)CNCC(F)(F)C(F)(F)F | inactive | –
C=C(C)C(=O)OCCC(F)(F)C(F)(F)C(F)(F)C(F)(F)C(F)(C(F)(F)F)C(F)(F)F | inactive | –
FC(F)(I)C(F)(F)C(F)(F)C(F)(F)I | – | 41.5 µM (active) and 47 µM (active) and 30 µM (active)
FC(F)(F)C(F)(F)C(F)(F)C(F)(F)CCI | inactive | –
C=C(C)C(=O)OCC(F)(F)C(F)(F)C(F)(F)C(F)(F)C(F)(F)C(F)(F)C(F)(F)F | inactive | –
O=S(=O)(O)C(F)(F)C(F)(F)C(F)(F)C(F)(F)C(F)(F)C(F)(F)C(F)(F)F | inactive | –
O=S(=O)(OCC(F)F)C(F)(F)F | inactive | –
N=C(N)C(F)(F)C(F)(F)C(F)(F)C(F)(F)C(F)(F)C(F)(F)C(F)(F)F | inactive | –
OCCCC(F)(F)C(F)(F)C(F)(F)C(F)(F)C(F)(F)C(F)(F)C(F)(F)F | – | 38.1 µM (active) and 42.2 µM (active)
OCC(F)(F)C(F)(F)C(F)(F)C(F)(F)C(F)(F)C(F)F | inactive | –
Cc1ccc(S(=O)(=O)OCC(F)(F)C(F)(F)C(F)(F)C(F)(F)C(F)(F)C(F)F)cc1 | inactive | –
